Assay outcomes as filed in PubChem.
mHTT-CaM PPI inh – mHTT-calmodulin interaction abrogation; inhibition, % at 15 µM; AlphaScreen His-mHTT/GST-CaM binding, luminescence; hit rate 3.6% among 190,000; P42858; AID 1671202;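 further: 0% = both proteins with DMSO and 100% = one protein alone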
Pf apPOL block – Pf-apPOL DNA polymerase inhibition | AID 1794808 | hit rate 0.25% among 210,000 | Recombinant Pf-apPOL, molecular beacon fluorescence, 1.5 h | inhibition, % at 10 µM
Numbers without * were called inactive; . = no result given; + = active, no number. An excerpt weighted towards active compounds, which were near 3.5% of everything screened. No stated cut-off is given here; in the data, active means inhibition above about 50%; inactive means the rest.

SMILES	mHTT-CaM PPI inh	Pf apPOL block
O=C(Nc1ccc(F)c(Cl)c1)N1CCn2cccc2C1Cc1ccccc1 (stereo not given)	100*	2
COc1ccc(C(=O)COc2ccc3c(c2)OC(=CC2=Cc4ccccc4OC2)C3=O)cc1OC	58*	-6
COc1cccc(/C=C2/SC(=Nc3cc(C)cc(C)c3)NC2=O)c1O	52*	4
CCOc1ccc(-c2[nH]nc3c2C(c2ccc(F)cc2)C(C#N)=C(N)O3)c(OCC)c1 (stereo not given)	29	1
OC(COCc1ccccc1)Cn1cnc2ccccc21 (stereo not given)	-9	3
COC(=O)NC1CCN(c2ccccc2C(=O)N2CCCCC2)CC1	2	-24
Cc1ccc(NC(=O)Cn2cnc3c(-c4ccc(F)cc4)csc3c2=O)cc1	-15	-4
CCCN=Cc1c(CCC)[nH]n(-c2nc3ccccc3s2)c1=O	3	-7
CCOc1ccc2nc(C)cc(Nc3ccc(N4CCOCC4)cc3)c2c1	25	-3
N=C1S/C(=C\c2ccco2)C(=O)N1c1nonc1N	93*	1
COc1ccccc1N1CCN(CC(O)COc2ccccc2C(C)(C)C)CC1 (stereo not given)	19	-2
CC(C)(C)n1nc2c(c1NC(=O)c1cccc([N+](=O)[O-])c1)CSC2	67*	6
O=C(CCc1ccccc1)NC(c1cccs1)c1ccc2cccnc2c1O (stereo not given)	19	-4
c1ccc(NC(c2ccccc2)c2ccncc2)cc1 (stereo not given)	5	-2
O=[N+]([O-])c1cc(Nc2ccccc2)c(C=Nc2ccccc2)c([N+](=O)[O-])c1	51*	3
O=C(Cc1nc(-c2ccccn2)n[nH]1)Nc1ccc(F)c(F)c1	86*	-14
COC(=O)c1ccc(C2C3=C(CCCC3=O)Nc3ncnn32)cc1 (stereo not given)	-2	3
COc1ccc(-c2[nH]nc3c2C(c2ccc(C(F)(F)F)cc2)C(C#N)=C(N)O3)cc1OC (stereo not given)	100*	1
CCCC(=O)N1CCN(c2nc(C(C)C)c3c(c2C#N)CC(C)(C)OC3)CC1	0	89*
O=C1Nc2ccc(Br)cc2/C1=C/c1ccc(OC2CCCC2)cc1	46	-12
Cc1ccc(CNC(=O)N2CC=C(c3cn(C(C)C)c4ncccc34)CC2)cc1	44	-5
Cc1ccc(NC(=O)c2ccc(N(CCO)CCO)c([N+](=O)[O-])c2)cc1	10	-4
CSc1ccc(C2Nc3ccccc3NC3=C2C(=O)CC(c2ccccc2)C3)cc1 (stereo not given)	49	-10
COc1ccc(Cl)cc1C(=O)Oc1cc(C)[nH]c(=O)c1[N+](=O)[O-]	-5	-4
CC(=O)N1CCc2c(sc(NC(=O)c3sc4ccccc4c3Cl)c2C#N)C1	61*	-23
SMILES	mHTT-CaM PPI inh	Pf apPOL block
Cc1cc2c(c(=O)[nH]1)C(=O)O/C2=C\c1cccs1	12	-3
CN(C)c1ncncc1N1CCC(C(=O)N2CCN(c3ccccc3F)CC2)CC1	-3	-2
O=[N+]([O-])c1cc(F)c(N2CCOCC2)cc1N1CCOCC1	4	-7
COc1ccccc1-c1cnn2c(C)cc(C)nc12	-15	-2
COc1ccc2[nH]cc(CCN3CC(C(=O)Nc4ccc(F)c(Cl)c4)CC3=O)c2c1 (stereo not given)	55*	-2
Cc1cc(C)cc(N2C(=O)CSC23C(=O)Nc2ccc(Br)cc23)c1 (stereo not given)	56*	-10
CC1(C)CC(=O)C2=C(C1)Nc1ccccc1NC2c1ccc(Cl)c(Cl)c1 (stereo not given)	66*	0
C=CCc1ccccc1OCC(O)CNCCO (stereo not given)	1	-4
COc1ccc(N2C(=O)CC(NCc3ccc(Cl)cc3)C2=O)cc1 (stereo not given)	-6	-3
O=C1CCCC2=C1C(c1cccc(Cl)c1)C1C(=O)c3ccccc3C1=N2 (stereo not given)	4	-10
Cc1nnc(CNC(=O)C(=O)Nc2ccccc2Cl)o1	-12	4
N/C(=N\N=C(/N)c1ccccn1)c1ccccn1	+	-1
Cc1c2c(n(Cc3c(F)cccc3F)c1C(=O)NCc1ccccn1)CCCC2	17	-2
CC(=O)Nc1ccc(S(=O)(=O)Nc2ccc(C)cc2Br)cc1	-2	-7
COCCc1nnc(NC(=O)C(c2ccccc2)c2ccccc2)o1	96*	-7
COc1ccc(N(CC(=O)Nc2ccc(Oc3ccccc3)cc2)S(C)(=O)=O)cc1OC	52*	-8
COc1ccc(NC(=O)N2CC3CC(NS(=O)(=O)c4cccs4)C2C3)c(C)c1 (stereo not given)	5	-6
COc1cc(/C=C/c2ccc3cccc(O)c3n2)cc(OC)c1O	74*	-2
COc1ccc(C2=C/C(=C/c3ccc(OC)c([N+](=O)[O-])c3)C(=O)O2)cc1	14	-9
CCn1c(C2CCN(S(=O)(=O)c3ccc(C(C)C)cc3)C2)nc2cccnc21 (stereo not given)	7	-5
Cc1nc2c(C(=O)NCCc3ccccc3)cnn2c(C)c1Cc1ccc(Cl)cc1	-7	-5
CN1c2ccccc2C(C)(C)C12C=Cc1cc([N+](=O)[O-])ccc1O2 (stereo not given)	-4	-6
CC(C)(C)C(=O)NCCOc1ccc(C23CC4CC(CC(C4)C2)C3)cc1	-2	-5
Cc1cc(C)n2nc(SCC(=O)NC3CCCc4ccccc43)nc2n1 (stereo not given)	4	-18
N#Cc1ccccc1C(C(N)=O)(c1ccccc1)c1ccccc1C#N	3	-7
SMILES	mHTT-CaM PPI inh	Pf apPOL block
O=c1oc2ccccc2c(O)c1C=Nc1ccccn1	0	-4
CC(=O)NCC(=O)N(c1ccc(C)cc1)C1(C(=O)NC2CCCCC2)CCCCC1	10	0
Cc1cc(C)c(S(=O)(=O)Nc2ncccc2C)c(C)c1	2	100*
Fc1ccc(C2CC(c3ccccc3OC(F)F)n3ncnc3N2)cc1 (stereo not given)	16	-3
COc1ccccc1C1CC(c2ccccc2)Nc2nc(N)nn21 (stereo not given)	-8	-1
CCc1noc(-c2cccnc2N2CCCN(Cc3ccccc3F)CC2)n1	-16	2
CCn1ccc(C(=O)N2CCC(c3noc(-c4cccc(OC)c4)n3)CC2)n1	0	6
CNC(=O)N1CCCC(c2cccc(C(=O)N3CCN(c4cc(C)ccc4C)CC3)c2)C1 (stereo not given)	80*	-6
Cc1cccc(N2CC(C(=O)NCCN(C)C)CC2=O)c1 (stereo not given)	-3	-3
Cc1ccc(S(=O)(=O)N2CCc3ccccc32)cc1[N+](=O)[O-]	13	-1
COc1cc(/C=C2\C(=O)NN(c3ccc(C)c(C)c3)C2=O)cc(Cl)c1OC	58*	-6
CCN(CC)C(=O)c1ccc(-c2ccnc(N3CCCCC3)n2)cc1	-19	0
O=C(CSc1ccc(F)cc1)Nc1cc(-c2ccco2)nn1CCO	69*	-3
